Marburg entry inh – blocks Marburg virus binding to or entry into cells; 300,000 compounds, 1.8% hits; AID 540276; Marburg virus pseudotyped entry inhibition, cell reporter; Potency, µM (doses to about 37.8 µM), inactives show top-dose activity change, negative = inhibition, hits mostly inhibitors; calls by dose curve; tested in HEK293 cells; further: potency means the concentration at half of the fitted maximal effect; on the % scale 0 is the no-effect control and ±100 the full control effect
LASV entry inh – inhibitors of Lassa virus binding or cell entry; Lassa virus pseudotype entry inhibition, cell reporter; Potency, µM (doses to about 37.9 µM), for inactives: at the top dose activity change, negative = inhibition, usual class: inhibitors; 300,000 compounds, 1.2% hits; AID 540256; calls by dose curve; tested in HEK293 cells; further: potency means the concentration at half of the fitted maximal effect; on the % scale 0 is the no-effect control and ±100 the full control effect; nearly all actives have a fitted effect of over 50% in size
FMDV inh – foot and mouth disease virus antiviral activity; FMDV antiviral cell-based qHTS; Potency, µM (doses to about 57.9 µM), for the others: at the highest dose activity change, negative = inhibition, most hits filed as inhibitors; 410,000 compounds, 1.2% hits; calls by dose curve; tested in HEK293T cells; further: read-out not given here; potency means the concentration at half of the fitted maximal effect; on the % scale 0 is the no-effect control and ±100 the full control effect; nearly all actives have a fitted effect of over 45% in size
SARS PLP yeast – SARS-CoV PLP inhibition in yeast; 330,000 compounds, 0.19% hits; Potency, µM (top dose mostly 32.9 µM), for inactives: top-dose activity, positive = growth rescue, hits mostly activators; AID 485353; S. cerevisiae expressing SARS-CoV PLpro, growth rescue; calls by dose curve; further: potency means the concentration at half of the fitted maximal effect; 0% is about no effect; nearly all actives have a fitted effect of over 55% in size
HCV inhibitor – blocks hepatitis C virus; 340,000 compounds, 3.4% hits; Huh7.5.1 HCVcc-Cre infection, luciferase reporter, 44 h; Potency, µM (top dose mostly 41.8 µM), for the others: at the top dose activity change, negative = inhibition, actives largely listed as inhibitors; active means well fitted inhibition curve with a large enough effect; inconclusive means small, poorly fitted or top-dose-only effect, or another doubt; inactive means no such curve, though single readings can be large or run the other way; further: potency means the concentration at half of the fitted maximal effect; on the % scale 0 is the no-effect control and ±100 the full control effect
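Cells (1,000/well) were plated 4 h before compound, then infected with HCVcc-Cre virus (~0.5 moi). After 44 h further culture, infection was read as luciferase luminescence following a 15 min substrate incubation at room temperature.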
HCMV inh – human cytomegalovirus inhibition | activity change, negative = inhibition, % at 57.5 µM | 410,000 compounds, 4.5% hits | HFF cells, HCMV-luciferase reporter, 72 h; active compounds read low; in the data active means activity change below about -60%; inconclusive means no clear call, values can overlap the other calls; inactive means above about -39%; further: on the % scale 0 is the no-effect control and ±100 the full control effect
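Two compound doses tested in HFFs infected with HCMV-luciferase, MOI 1 PFU/cell, 72 h at 37C. Lysate luminescence read with OneGlo; data normalized against buffer-only and 10uM Salinomycin inhibitor controls.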
The depositor's hits bear a star; ? = inconclusive; . = no result shown; [ ] = dose if it differs, or a comment. A selection: hits, their analogues and other compounds. The true share with any hit is near 8%.

SMILES	Marburg entry inh	LASV entry inh	FMDV inh	SARS PLP yeast	HCV inhibitor	HCMV inh
CN(C)CCCN(C(=O)c1ccc(S(=O)(=O)N2CCc3ccccc32)cc1)c1nc2c(Cl)cccc2s1	?	?	-18%	2%	-27%	-4
CCc1ccc(NC(=O)c2cnn(-c3ccccc3)c2C)cc1	10µM*	?	-16%	10%	?	69
O=C(Nc1ccc(N2CCCCC2)c(Cl)c1)c1cccnc1	1µM*	0.89µM*	9%	-11%	?	-78*
CCn1c(=N)n(CC(=O)c2ccc(OC)cc2)c2ccccc21	10µM*	?	-5%	-3%	-15%	23
CC1(C)SC(=S)N(NC(=O)Nc2cccc3ccccc23)C1N(O)C(=O)Nc1ccccc1 (stereo not drawn)	?	-27%	0%	2%	?	-75*
CC(C)Cc1nnc(NC(=O)CCC(=O)N2CCN(Cc3ccc(F)cc3)CC2)s1	.	.	0%	4%	22µM*	-29
Cc1ccc2nc(-c3ccc(F)cc3)c(Cc3ccsc3)n2c1	.	.	.	.	.	42
COc1ccc(N(C(=O)c2ccco2)C(C(=O)NC2CCCC2)c2cccs2)cc1 (stereo not drawn)	?	?	7%	0%	-25%	-69*
COc1ccc(OC)c(NC(=O)CNC(=O)Cn2cnc3ccccc3c2=O)c1	0.71µM*	-4%	-4%	3%	?	1
CC(C)(O)[C@@H]1CCC[N+]2(C)CCCC[C@H]12 (stereo partly drawn)	.	.	-10%	.	.	.
O=S(=O)(NCCc1csc2nc(-c3ccc(F)cc3)nn12)c1ccc(Oc2ccccc2)cc1	.	-12%[46.1 µM]	-20%	.	.	8
Cc1ccc(NC(=O)/C=C/c2ccc([N+](=O)[O-])s2)c(C)c1	?	?	13µM*	-1%	?	-101*
CCCC(=O)Nc1nnc(SCC)s1	3%	11%	34%	9%	33%	-14
CC(=O)N=c1c(C#N)cc2c(=O)n3cccc(C)c3nc2n1Cc1ccco1	.	.	-4%	1%	11µM*	?
COCCCNC(=O)Cn1c(=O)n(-c2cccc(C)c2)c(=O)c2c1c1cc(C)ccc1n2C	.	4%[46.1 µM]	2%	.	.	-21
CCN(c1ccccc1)S(=O)(=O)c1ccc(OC)c(NC(=O)C2=NN(c3ccccc3)C(=O)CC2)c1	?	0.32µM*	-4%	-4%	?	-17
COc1ccc(C(=O)NC(=S)NNC(=O)c2ccc(C)cc2)cc1	.	.	-4%	.	?	-28
COc1ccc(CCNC(=O)CCCn2c(SCC#N)nc3ccccc3c2=O)cc1OC	-5%	-9%	-22%	4%	-18%	-33
O=c1c(-c2ccc(Cl)cc2)nc2cnc(N3CCOCC3)nc2n1Cc1ccc(F)cc1	.	.	-17%	.	.	.
CC(=O)c1ccc(NC(=O)C(C)OC(=O)c2ccc(NS(=O)(=O)c3ccc(F)c(F)c3)cc2)cc1 (stereo not drawn)	-9%	11%	-6%	14%	13µM*	-37
CC1(C(=O)OCc2cc(=O)n3cc(Br)ccc3n2)CC1(Cl)Cl (stereo not drawn)	?	4%	34%	-10%	-5%	22
COc1ccc(S(=O)(=O)N2N=C(c3ccc(NS(C)(=O)=O)cc3)CC2c2ccco2)cc1 (stereo not drawn)	10%	0.65µM*	-7%	1%	4%	-25
CCn1cc2nc(SCC(=O)Nc3ccc(OC)cc3OC)n(Cc3ccc(Cl)cc3)c(=O)c2n1	?	?	47%	.	.	-29
Nc1ncnc(N)c1N=Nc1ccccc1	5µM*	?	-22%	-10%	-28%	-64*
COCCn1c(=O)[nH]c(=O)c2c1nc(-c1ccc(-c3ccc(Cl)cc3[N+](=O)[O-])o1)n2Cc1ccccc1	?	10µM*	?	2%	10µM*	181
SMILES	Marburg entry inh	LASV entry inh	FMDV inh	SARS PLP yeast	HCV inhibitor	HCMV inh
COc1ccc(C(=O)/C=C/Nc2ccc(S(=O)(=O)Nc3cccc(C(C)=O)c3)cc2)cc1	?	?	0%	2%	11µM*	-72*
O=C(CNC(=O)c1ccc(S(=O)(=O)N2CCCC2)cc1)N/N=C/c1c(Cl)cccc1Cl	?	?	?	12%	?	-72*
CC(=O)Oc1cccc2c1C(=O)c1c(OC(C)=O)cc(C(=O)O)cc1C2=O	11%	2%	?	14%	7.1µM*	-3
O=C(Nc1ccc(S(=O)(=O)N2CCCC2)cc1)c1ccc2c(=O)n3c(nc2c1)CCCCC3	2.5µM*	-2%	?	6%	11µM*	-90*
S=C(NC1CCCCC1)N1CCn2cccc2C1c1cccnc1 (stereo not drawn)	8.9µM*	?	-7%	-9%	-8%	-32
COc1ccc(C(=O)NCC(c2cccnc2)N2CCN(c3ccccc3OC)CC2)cc1 (stereo not drawn)	.	-26%[46.1 µM]	?	.	.	-29
Cc1nc2ccccn2c1-c1ccnn1S(=O)(=O)c1ccc(F)cc1	.	.	?	0%	?	-94*
COC(=O)C1=C(C(=O)OC)[C@@H]2N(C)c3ccccc3[C@@]23CCC(=O)N(CCCOC(C)C)C3=N1	-10%[14.2 µM]	.	.	.	.	.
